Experimental data: PubChem BioAssay (NCI)
The panel holds about 79,000 compounds, 15% with a hit somewhere; the sample as a whole holds those more often. Unmarked numbers belong to inactive results. Activity calls are given as the source filed them. No stated cut-off is given here; in the data, active means growth inhibition above about 70%; inactive means the rest.

Key:
[1] = NCI Yeast Anticancer Drug Screen. Data for the rad50 strain (AID 155);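 further: 0% = growth of vehicle-only cultures of the same strain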; conditions: S. cerevisiae rad50 strain growth inhibition, active compounds read high
Method in brief: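 Compounds were tested on a yeast strain with an engineered DNA damage repair alteration; the reported value is growth inhibition normalised to vehicle treatment.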

[2] = NCI Yeast Anticancer Drug Screen. Data for the mec2-1 strain (AID 157); conditions: S. cerevisiae mec2-1 strain, active compounds read high
Method in brief: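 Growth inhibition is read against vehicle-treated controls after compound exposure of the mec2-1 yeast strain, which is defective in DNA damage repair or cell cycle control.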

[3] = NCI Yeast Anticancer Drug Screen. Data for the sgs1 mgt1 strain (AID 161);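 further: 0% = growth of cultures given vehicle only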; conditions: S. cerevisiae sgs1 mgt1 strain, active compounds read high
Method in brief: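 Percent growth inhibition was derived by comparing compound-exposed mutant yeast with vehicle-exposed cultures. The strain carries alterations in DNA damage repair.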

[4] = NCI Yeast Anticancer Drug Screen. Data for the cln2 rad14 strain (AID 165);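 further: 0% = growth equal to vehicle treated cultures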; conditions: S. cerevisiae cln2 rad14 strain, active compounds read high
Method in brief: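 Growth inhibition, relative to vehicle-treated controls, is the read-out. The test organism is a yeast strain with defined genetic alterations, cln2 rad14.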

[5] = NCI Yeast Anticancer Drug Screen. Data for the bub3 strain (AID 167); conditions: S. cerevisiae bub3 mutant strain, active compounds read high
Method in brief: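 Growth of a checkpoint-deficient yeast mutant is measured after compound exposure. Values represent inhibition relative to vehicle.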

[6] = NCI Yeast Anticancer Drug Screen. Data for the mlh1 rad18 strain (AID 175); conditions: S. cerevisiae mlh1 rad18 strain growth inhibition, active compounds read high
Method in brief: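 Cells of a genetically altered yeast strain, deficient in DNA damage repair, were treated with compound. Their growth was then compared with that of vehicle-treated cultures to give inhibition.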

[7] = at 5.0 µM (retest, dose inferred, filed as 0.5)
[8] = at 50.0 µM (retest, dose inferred, filed as 5.0)

Row | SMILES | growth inhibition [1, 7] | growth inhibition [1, 8] | growth inhibition ([1]; at 50.0 µM) | growth inhibition [2, 7] | growth inhibition [2, 8] | growth inhibition ([2]; at 50.0 µM) | growth inhibition [3, 7] | growth inhibition [3, 8] | growth inhibition ([3]; at 50.0 µM) | growth inhibition [4, 7] | growth inhibition [4, 8] | growth inhibition ([4]; at 50.0 µM) | growth inhibition [5, 7] | growth inhibition [5, 8] | growth inhibition ([5]; at 50.0 µM) | growth inhibition [6, 7] | growth inhibition [6, 8] | growth inhibition ([6]; at 50.0 µM)
1 | Cn1cnc2[nH]c(Cl)nc(=S)c21 | -1% | 2% | 1.05% | 3% | 0% | -8.25% | -1% | 0% | -0.65% | -6% | 0% | 81.1% (active) | -1% | -4% | 11.9% | -2% | 0% | 15.6%
2 | CCOc1ccc(N=Nc2ccccc2)cc1 | -11% | -58% | 1.8% | -25% | -35% | 37.1% | -8% | -39% | -19.8% | 0% | -27% | 38% | -13% | -39% | -12.6% | -9% | -49% | -11.9%
3 | CS(=O)(=O)c1cc(=O)c2ccccc2s1 | 6% | 99% (active) | 97.2% (active) | 23% | 99% (active) | 96.6% (active) | 21% | 99% (active) | 97.5% (active) | 10% | 99% (active) | 84.7% (active) | -3% | 100% (active) | 31.6% | 17% | 99% (active) | 97.8% (active)
4 | N#CC1(C#N)C(C#N)(C#N)C12CCC2 | 4% | 87% (active) | 35.2% | 6% | 88% (active) | 49.8% | 6% | 91% (active) | 50.6% | 0% | 65% | -2.45% | 7% | 96% (active) | 70% (active) | 2% | 96% (active) | 83.8% (active)
5 | CCCCCCCCCCCC#CCCCCC(=O)O | 87% (active) | 94% (active) | 56.8% | 95% (active) | 97% (active) | 62.5% | 93% (active) | 96% (active) | 83.7% (active) | 27% | 91% (active) | 61% | 96% (active) | 95% (active) | 67.7% | 96% (active) | 95% (active) | 60%
6 | CC1(C)CC(=O)C(CC2C(=O)c3ccccc3C2=O)C(=O)C1C(=O)C(=O)Nc1cccc2ccc(O)cc12 (configuration not stated) | 28% | 48% | 7.85% | 25% | 23% | -13.3% | 10% | 39% | -8.6% | 22% | 39% | -7.7% | 30% | 36% | -31.9% | 32% | 52% | -30.2%
7 | Cc1cc(Cl)nc2ccc(Cc3ccc4nc(Cl)cc(C)c4c3)cc12 | 4% | 27% | 15.1% | 15% | 5% | 2.45% | 7% | 7% | -19.6% | 3% | 13% | 15.4% | 8% | 13% | 23.4% | 0% | 12% | 37.8%
8 | [N-]=[N+]=NC1=CC(=O)c2cccc3cccc1c23 | 45% | 99% (active) | 80.8% (active) | 31% | 99% (active) | 86.5% (active) | 65% | 99% (active) | 87.6% (active) | 47% | 98% (active) | 80.1% (active) | 32% | 99% (active) | 89% (active) | 72% (active) | 99% (active) | 89.5% (active)
9 | CC(=O)Nc1ccc(N=C2c3ccccc3-c3ccc(NC(C)=O)cc32)cc1 | 2% | 64% | 98.4% (active) | 0% | 52% | 77.3% (active) | -2% | 57% | 98.5% (active) | 3% | 28% | 43.4% | -1% | 53% | 87.8% (active) | -5% | 59% | 98.2% (active)
10 | COC(=O)c1ccccc1NC(=S)NN(C)C | 13% | 20% | -0.25% | 7% | 17% | -14.3% | -5% | 16% | -8.9% | 9% | 11% | 18.2% | -20% | 36% | 3.85% | 16% | 28% | -2%
11 | Cc1ccc(Cc2nc(=S)[nH][nH]2)cc1 | 20% | 19% | 1.6% | -3% | 6% | -38.5% | -3% | 9% | -2.75% | 1% | 1% | -9.2% | 8% | 19% | -6.3% | 14% | 21% | -34.8%
12 | O=[N+]([O-])c1ccc(-c2cccc(Cl)c2)c([N+](=O)[O-])c1 | 6% | 98% (active) | 99.3% (active) | -3% | 99% (active) | 99% (active) | 13% | 99% (active) | 99.2% (active) | -17% | 98% (active) | 91% (active) | 9% | 99% (active) | 98.8% (active) | 2% | 98% (active) | 97.9% (active)
13 | COc1ccc2c(c1)CCCN2CCCCCCCCCN1CCCCC1 | 31% | 36% | 62% | 27% | 53% | 57.9% | 45% | 81% (active) | 82.8% (active) | 35% | 44% | 42.4% | 45% | 76% (active) | 79.6% (active) | 47% | 63% | 69%
14 | COc1ccc(/C=C2\CCCc3ccccc3C2=O)cc1 | -3% | 33% | 60.2% | 2% | 86% (active) | 53.3% | 9% | 86% (active) | 77.7% (active) | -12% | -3% | 20% | 64% | 90% (active) | 80.4% (active) | 5% | 81% (active) | 62.2%
15 | CC(=O)Nc1c(Cl)ccc2c1Cc1cc([N+](=O)[O-])ccc1-2 | 19% | 92% (active) | 91% (active) | 2% | 19% | 45.8% | 6% | -39% | 49.5% | -3% | 44% | 47.9% | -7% | 10% | 10.7% | -9% | 66% | 90.8% (active)
16 | NS(=O)(=O)c1ccc(-n2cccc2)cc1 | 0% | -4% | 10.6% | -2% | -3% | -11.3% | -1% | -3% | -1.6% | 1% | -1% | 56.6% | -6% | -7% | 23.5% | -2% | -3% | 7.7%
17 | BrC(Br)=C1C(=C(Br)Br)C(Br)C1Br (configuration not stated) | 31% | 69% | 61.6% | -10% | 59% | 77.4% (active) | 72% (active) | 94% (active) | 83.8% (active) | 19% | 53% | 55% | 18% | 66% | 73% (active) | 40% | 71% (active) | 71.6% (active)
18 | CN(N(P(c1ccccc1)c1ccccc1)P(c1ccccc1)c1ccccc1)P(c1ccccc1)c1ccccc1 | -1% | 2% | 88.7% (active) | -5% | 9% | 81.9% (active) | -15% | 2% | 88.2% (active) | 2% | 0% | 64.2% | 1% | -4% | 76.5% (active) | -14% | -17% | 93.2% (active)
19 | O=C(Nc1ccc(Cl)c(Cl)c1Cl)Oc1c(Cl)c(Cl)c(Cl)c(Cl)c1Cl | 25% | 97% (active) | 99.5% (active) | 36% | 100% (active) | 99.6% (active) | 43% | 99% (active) | 99.6% (active) | 13% | 99% (active) | 99.2% (active) | 10% | 99% (active) | 98.5% (active) | 20% | 99% (active) | 99.5% (active)
